# Laboratory results taken from PubChem BioAssay (NCI).
# Compounds without any hit were thinned out: in the full panel of roughly 79,000, 15% have a hit. Values without a mark were called inactive. Active and inactive are the calls of the source. Cut-off read from the data, not from the text of the source: active = growth inhibition above about 70%; inactive = the rest.
# Legend:
# [1] = NCI Yeast Anticancer Drug Screen. Data for the rad52 strain (AID 147);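 note: 0% = growth of vehicle-treated control cultures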; settings: S. cerevisiae rad52 mutant growth inhibition, stronger effect = higher value
# Outline: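 Read-out: growth inhibition versus vehicle-treated controls. Cells were a DNA repair-deficient yeast strain treated with compounds.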
# [2] = NCI Yeast Anticancer Drug Screen. Data for the wt1 strain (AID 149);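 note: 0% = growth of vehicle-treated wt1 cultures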; settings: S. cerevisiae wt1 strain (SPY 50644) growth inhibition, stronger effect = higher value
# Outline: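 wt1 strain grown with compound or vehicle; inhibition taken from the growth difference.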
# [3] = NCI Yeast Anticancer Drug Screen. Data for the rad50EPP+ strain (AID 151);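 note: 0% = growth of vehicle-treated control cultures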; settings: S. cerevisiae rad50 mutant strain, stronger effect = higher value
# Outline: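 Growth inhibition read against vehicle controls in rad50EPP+ yeast, a strain altered in DNA damage repair, after compound exposure.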
# [4] = NCI Yeast Anticancer Drug Screen. Data for the mgt1 strain (AID 153); settings: S. cerevisiae mgt1 mutant growth inhibition, stronger effect = higher value
# Outline: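 mgt1 yeast grown with test compound; read-out is growth inhibition versus vehicle-treated cultures.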
# [5] = NCI Yeast Anticancer Drug Screen. Data for the rad50 strain (AID 155);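 note: 0% = growth of vehicle-only cultures of the same strain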; settings: S. cerevisiae rad50 strain growth inhibition, stronger effect = higher value
# Outline: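 DNA repair mutant yeast, compound exposure, growth read-out; inhibition is taken relative to vehicle.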
# [6] = NCI Yeast Anticancer Drug Screen. Data for the mec2-1 strain (AID 157); settings: S. cerevisiae mec2-1 strain, stronger effect = higher value
# Outline: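 Yeast mec2-1 mutant treated with compound. Readout: growth inhibition vs vehicle controls.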
# [7] = NCI Yeast Anticancer Drug Screen. Data for the rad14 strain (AID 159);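 note: 0% = growth of vehicle-treated control cultures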; settings: S. cerevisiae rad14 strain growth inhibition, stronger effect = higher value
# Outline: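 DNA repair-defective yeast, compound-exposed; % growth inhibition derived by comparison with vehicle-treated controls.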
# [8] = NCI Yeast Anticancer Drug Screen. Data for the sgs1 mgt1 strain (AID 161);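 note: 0% = growth of cultures given vehicle only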; settings: S. cerevisiae sgs1 mgt1 strain, stronger effect = higher value
# Outline: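 Inhibition of yeast growth, normalised to vehicle-treated controls, is reported for a strain bearing genetic alterations in DNA damage repair.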
# [9] = NCI Yeast Anticancer Drug Screen. Data for the CLN2oe strain (AID 163);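 note: 0% = growth of vehicle-only control cultures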; settings: S. cerevisiae CLN2oe strain, stronger effect = higher value
# Outline: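 Read-out: yeast growth inhibition, expressed relative to vehicle-only controls. The strain bears an engineered cell-cycle alteration.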
# [10] = NCI Yeast Anticancer Drug Screen. Data for the cln2 rad14 strain (AID 165);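 note: 0% = growth equal to vehicle treated cultures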; settings: S. cerevisiae cln2 rad14 strain, stronger effect = higher value
# Outline: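 cln2 rad14 yeast strain; compound exposure; growth inhibition read vs vehicle controls.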
# [11] = NCI Yeast Anticancer Drug Screen. Data for the bub3 strain (AID 167); settings: S. cerevisiae bub3 mutant strain, stronger effect = higher value
# Outline: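 In this screen, a yeast mutant lacking normal mitotic checkpoint function is challenged with compound. Relative growth versus vehicle gives the inhibition value.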
# [12] = NCI Yeast Anticancer Drug Screen. Data for the wt2 strain (AID 169);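 note: 0% = growth of vehicle-treated yeast cultures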; settings: S. cerevisiae wt2 strain growth inhibition, stronger effect = higher value
# Outline: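 Read-out: growth inhibition versus vehicle-treated control cultures after compound exposure of the yeast strain.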
# [13] = NCI Yeast Anticancer Drug Screen. Data for the mlh1 strain (AID 171);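 note: 0% = growth of vehicle-treated control cultures of the same strain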; settings: S. cerevisiae mlh1 strain growth inhibition, stronger effect = higher value
# Outline: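 Read-out: growth inhibition versus vehicle controls. Strain: engineered yeast with a defined DNA repair or cell cycle defect, compound-treated.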
# [14] = NCI Yeast Anticancer Drug Screen. Data for the mlh1 rad18 strain (AID 175); settings: S. cerevisiae mlh1 rad18 strain growth inhibition, stronger effect = higher value
# Outline: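 Yeast w/ defined DNA-repair lesions; compound exposure; growth vs vehicle controls → % inhibition.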
# [15] = NCI Yeast Anticancer Drug Screen. Data for the rad18 strain (AID 177); settings: S. cerevisiae rad18 mutant growth inhibition, stronger effect = higher value
# Outline: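 Readout: growth inhibition vs vehicle controls. Cells: genetically altered yeast strain, DNA repair defect.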
# [16] = at 5.0 µM (retest, dose inferred, filed as 0.5)
# [17] = at 50.0 µM (retest, dose inferred, filed as 5.0)
compound,measurement,setting,value
NC1=NS(=O)(=O)N=C(N)C1=Cc1ccc([N+](=O)[O-])o1,growth inhibition,[1]; at 1.2 µM,-23%
same,growth inhibition,[1]; at 3.7 µM,-14%
same,growth inhibition,[1]; at 11.0 µM,20%
same,growth inhibition,[1]; at 33.0 µM,82% (active)
same,growth inhibition,[1]; at 100.0 µM,97% (active)
same,growth inhibition,[2]; at 1.2 µM,-20%
same,growth inhibition,[2]; at 3.7 µM,-11%
same,growth inhibition,[2]; at 11.0 µM,-6%
same,growth inhibition,[2]; at 33.0 µM,-18%
same,growth inhibition,[2]; at 100.0 µM,98% (active)
same,growth inhibition,[3]; at 1.2 µM,0%
same,growth inhibition,[3]; at 3.7 µM,18%
same,growth inhibition,[3]; at 11.0 µM,64%
same,growth inhibition,[3]; at 33.0 µM,88% (active)
same,growth inhibition,[3]; at 100.0 µM,97% (active)
same,growth inhibition,[4]; at 1.2 µM,7%
same,growth inhibition,[4]; at 3.7 µM,16%
same,growth inhibition,[4]; at 11.0 µM,12%
same,growth inhibition,[4]; at 33.0 µM,33%
same,growth inhibition,[4]; at 100.0 µM,99% (active)
same,growth inhibition,[5]; at 1.2 µM,6%
same,growth inhibition,[5]; at 3.7 µM,21%
same,growth inhibition,[5]; [16],3%
same,growth inhibition,[5]; at 11.0 µM,42%
same,growth inhibition,[5]; at 33.0 µM,78% (active)
same,growth inhibition,[5]; [17],77% (active)
same,growth inhibition,[5]; at 50.0 µM,88% (active)
same,growth inhibition,[5]; at 100.0 µM,97% (active)
same,growth inhibition,[6]; at 1.2 µM,-20%
same,growth inhibition,[6]; at 3.7 µM,-25%
same,growth inhibition,[6]; [16],-20%
same,growth inhibition,[6]; at 11.0 µM,-15%
same,growth inhibition,[6]; at 33.0 µM,10%
same,growth inhibition,[6]; [17],14%
same,growth inhibition,[6]; at 50.0 µM,93.8% (active)
same,growth inhibition,[6]; at 100.0 µM,98% (active)
same,growth inhibition,[7]; at 1.2 µM,-7%
same,growth inhibition,[7]; at 3.7 µM,-8%
same,growth inhibition,[7]; at 11.0 µM,-9%
same,growth inhibition,[7]; at 33.0 µM,1%
same,growth inhibition,[7]; at 100.0 µM,97% (active)
same,growth inhibition,[8]; [16],-6%
same,growth inhibition,[8]; [17],43%
same,growth inhibition,[8]; at 50.0 µM,92.7% (active)
same,growth inhibition,[9]; at 1.2 µM,9%
same,growth inhibition,[9]; at 3.7 µM,0%
same,growth inhibition,[9]; at 11.0 µM,-11%
same,growth inhibition,[9]; at 33.0 µM,13%
same,growth inhibition,[9]; at 100.0 µM,99% (active)
same,growth inhibition,[10]; [16],-16%
same,growth inhibition,[10]; [17],25%
same,growth inhibition,[10]; at 50.0 µM,74.7% (active)
same,growth inhibition,[11]; at 1.2 µM,8%
same,growth inhibition,[11]; at 3.7 µM,-11%
same,growth inhibition,[11]; [16],5%
same,growth inhibition,[11]; at 11.0 µM,-22%
same,growth inhibition,[11]; at 33.0 µM,-27%
same,growth inhibition,[11]; [17],47%
same,growth inhibition,[11]; at 50.0 µM,68.5%
same,growth inhibition,[11]; at 100.0 µM,98% (active)
same,growth inhibition,[12]; at 1.2 µM,-41%
same,growth inhibition,[12]; at 3.7 µM,-34%
same,growth inhibition,[12]; at 11.0 µM,-22%
same,growth inhibition,[12]; at 33.0 µM,-6%
same,growth inhibition,[12]; at 100.0 µM,98% (active)
same,growth inhibition,[13]; at 1.2 µM,-7%
same,growth inhibition,[13]; at 3.7 µM,-6%
same,growth inhibition,[13]; at 11.0 µM,2%
same,growth inhibition,[13]; at 33.0 µM,33%
same,growth inhibition,[13]; at 100.0 µM,98% (active)
same,growth inhibition,[14]; [16],3%
same,growth inhibition,[14]; [17],84% (active)
same,growth inhibition,[14]; at 50.0 µM,88.8% (active)
same,growth inhibition,[15]; at 1.2 µM,11%
same,growth inhibition,[15]; at 3.7 µM,17%
same,growth inhibition,[15]; at 11.0 µM,71% (active)
same,growth inhibition,[15]; at 33.0 µM,89% (active)
same,growth inhibition,[15]; at 100.0 µM,98% (active)
O=[N+]([O-])c1cccc2nccc(NCCCO)c12,growth inhibition,[1]; at 1.2 µM,18%
same,growth inhibition,[1]; at 3.7 µM,2%
same,growth inhibition,[1]; at 11.0 µM,11%
same,growth inhibition,[1]; at 33.0 µM,40%
same,growth inhibition,[1]; at 100.0 µM,70% (active)
same,growth inhibition,[2]; at 1.2 µM,1%
same,growth inhibition,[2]; at 3.7 µM,0%
same,growth inhibition,[2]; at 11.0 µM,5%
same,growth inhibition,[2]; at 33.0 µM,10%
same,growth inhibition,[2]; at 100.0 µM,16%
same,growth inhibition,[3]; at 1.2 µM,14%
same,growth inhibition,[3]; at 3.7 µM,13%
same,growth inhibition,[3]; at 11.0 µM,20%
same,growth inhibition,[3]; at 33.0 µM,27%
same,growth inhibition,[3]; at 100.0 µM,46%
same,growth inhibition,[4]; at 1.2 µM,-24%
same,growth inhibition,[4]; at 3.7 µM,-9%
same,growth inhibition,[4]; at 11.0 µM,-12%
same,growth inhibition,[4]; at 33.0 µM,5%
same,growth inhibition,[4]; at 100.0 µM,26%
same,growth inhibition,[5]; at 1.2 µM,-17%
same,growth inhibition,[5]; at 3.7 µM,3%
same,growth inhibition,[5]; [16],32%
same,growth inhibition,[5]; at 11.0 µM,11%
same,growth inhibition,[5]; at 33.0 µM,40%
same,growth inhibition,[5]; [17],79% (active)
same,growth inhibition,[5]; at 50.0 µM,46.3%
same,growth inhibition,[5]; at 100.0 µM,70% (active)
same,growth inhibition,[6]; at 1.2 µM,-20%
same,growth inhibition,[6]; at 3.7 µM,-12%
same,growth inhibition,[6]; [16],13%
same,growth inhibition,[6]; at 11.0 µM,-3%
same,growth inhibition,[6]; at 33.0 µM,23%
same,growth inhibition,[6]; [17],52%
same,growth inhibition,[6]; at 50.0 µM,57.7%
same,growth inhibition,[6]; at 100.0 µM,68%
same,growth inhibition,[7]; at 1.2 µM,-9%
same,growth inhibition,[7]; at 3.7 µM,4%
same,growth inhibition,[7]; at 11.0 µM,34%
same,growth inhibition,[7]; at 33.0 µM,75% (active)
same,growth inhibition,[7]; at 100.0 µM,91% (active)
same,growth inhibition,[8]; [16],51%
same,growth inhibition,[8]; [17],85% (active)
same,growth inhibition,[8]; at 50.0 µM,73.8% (active)
same,growth inhibition,[9]; at 1.2 µM,11%
same,growth inhibition,[9]; at 3.7 µM,5%
same,growth inhibition,[9]; at 11.0 µM,4%
same,growth inhibition,[9]; at 33.0 µM,2%
same,growth inhibition,[9]; at 100.0 µM,14%
same,growth inhibition,[10]; [16],15%
same,growth inhibition,[10]; [17],91% (active)
same,growth inhibition,[10]; at 50.0 µM,57.9%
same,growth inhibition,[11]; at 1.2 µM,-12%
same,growth inhibition,[11]; at 3.7 µM,-13%
same,growth inhibition,[11]; [16],4%
same,growth inhibition,[11]; at 11.0 µM,-14%
same,growth inhibition,[11]; at 33.0 µM,-18%
same,growth inhibition,[11]; [17],-43%
same,growth inhibition,[11]; at 50.0 µM,10.1%
same,growth inhibition,[11]; at 100.0 µM,-9%
same,growth inhibition,[12]; at 1.2 µM,-27%
same,growth inhibition,[12]; at 3.7 µM,-26%
same,growth inhibition,[12]; at 11.0 µM,-19%
same,growth inhibition,[12]; at 33.0 µM,-22%
same,growth inhibition,[12]; at 100.0 µM,6%
same,growth inhibition,[13]; at 1.2 µM,-26%
same,growth inhibition,[13]; at 3.7 µM,-7%
same,growth inhibition,[13]; at 11.0 µM,-3%
same,growth inhibition,[13]; at 33.0 µM,5%
same,growth inhibition,[13]; at 100.0 µM,30%
same,growth inhibition,[14]; [16],24%
same,growth inhibition,[14]; [17],91% (active)
same,growth inhibition,[14]; at 50.0 µM,32.9%
same,growth inhibition,[15]; at 1.2 µM,46%
same,growth inhibition,[15]; at 3.7 µM,79% (active)
same,growth inhibition,[15]; at 11.0 µM,88% (active)
same,growth inhibition,[15]; at 33.0 µM,93% (active)
same,growth inhibition,[15]; at 100.0 µM,94% (active)
